Experimental findings from the OligoGym collection are described below.
Also: reference of the scale not given here.

The first assay has as its target PEAR1. The experiment in a line: pooled miR-30 sensor sort-seq; sequence = guide strand. The conditions noted are these: shRNA.
On to TTGCCTTTTTGCCAGTGCCGAT, for which the sensor-assay potency score (higher = more potent) was -1.65.
Same read-out and setting: the same measure for TCTGGCATGACATACTCGGAGC: -0.939; for TTTCACATGAGCAGCGTGCAGA: -0.314; for TTGGTGGTGGTAGTGAAGCTTT: -1.22.
For TAGTAGTGACTGTAGCTCGGAG, the sensor-assay potency score (higher = more potent) was -0.228.
On the same count and under the same terms, the same measure for TATAGCTGTAGCTTCGGTCCAG: 0.0436; for TTGCTGTAGCTATAGCTGTAGC: -1.31; for ATTGCTGTAGCTATAGCTGTAG: -0.261.
On the same count and under the same terms, the same measure for TCCATGTAGCTGCTCTCCCGGG: -1.66; for TTCATCTCCATGTAGCTGCTCT: 0.0491; for TAGCTATAGCTGTAGCTTCGGT: -1.04.
TAGCAGGTCCCGTTCGAGGGGT: the sensor-assay potency score (higher = more potent) is -0.75.

The next assay addresses PEBP1. Described as above. The conditions noted are these: shRNA.
In the case of TGCTCTATCACTGTAGACCTGG, the sensor-assay potency score (higher = more potent) is 0.029.
Still for that read-out and setting: the same measure for TTTGATCAAAACATAAATCAGA: -0.67; for ATACATGCAACACTGAACTGGG: 0.364.
The same measure, in the same setting: for TAATCGGAGAGGACTGTGCCAC the value was -0.276; for TATCACTGTAGACCTGGTCTTT, -0.444; for TAAACCAGCCAGACATAGCGGT, -0.718.
As to TAACACGTGCCAGCCACCGGGG, the sensor-assay potency score (higher = more potent) was -1.45.
Still for that read-out and setting: for TTCTTTTTTACATTCTGGGTTG the value was -0.707.
Regarding TATACATGCAACACTGAACTGG, the sensor-assay potency score (higher = more potent) worked out at 0.186.
In the case of TTTCTTTTTTACATTCTGGGTT, the sensor-assay potency score (higher = more potent) came out at 0.0306.
Still for that read-out and setting: for TATTATACATGCAACACTGAAC the value was -0.804.
The same measure, in the same setting: for TAAAATCACATTGTGTACCATT the value was -0.719.

Another assay has as its target PECR. The description is as above. The conditions noted are these: shRNA.
As for TAGAACTGATGTGTTCAGCAGG, the sensor-assay potency score (higher = more potent) was -0.616.
With TCAATCTCTCCAACTTACGGGA, the sensor-assay potency score (higher = more potent) was -0.32.
On the same count and under the same terms, the same measure for TTAAAGGTCTCCTTCATCTTTT: -0.272; for TTTGACAACAGAAAGGTCCCCT: 0.815; for TCTGGGAATAAATAACTCCAGG: -1.4.
On the same count and under the same terms, the same measure for TTGATCCGTATTCCACTGCAGG: -0.697; for TTCAATCTCTCCAACTTACGGG: 0.0068; for TTCATCTTTTTGACAACAGAAA: -1.6.
As to TTCCATACCAACTATAAGCTTT, the sensor-assay potency score (higher = more potent) is -0.179.
Still for that read-out and setting: the same measure for TAGTTCTCCACAGCAGTCTGGG: -0.504.
The same measure, in the same setting: the same measure for TAAACTGCTTTGCACATGTAGA: -1.07.
The same measure, in the same setting: for TATGGGAATGACTCGTGCCTGC the value was -0.624.

For another assay, the target named is PEG10. The assay is described as above. The conditions noted are these: shRNA.
Turning to TTGTGCATCAGGTAGTGGGAGC, the sensor-assay potency score (higher = more potent) is -1.26.
Turning to TTCTCTGGGAGGTCTTCTGGGC, the sensor-assay potency score (higher = more potent) was -0.944.
The same measure, in the same setting: the same measure for TTTGGCAACCTCTCGCCTCTGA: -0.158.
As for TTGCCATCGAACTTCTCTGGGA, the sensor-assay potency score (higher = more potent) is -0.275.
